Reference: PubChem BioAssay AID1645878 (National Center for Advancing Translational Sciences (NCATS), 2021)
The other results are listed elsewhere or left out. Inconclusive results are not listed. The source made the active and inactive calls. Calls follow the shape of the dose curve; as a rule, active = well fitted inhibition curve with a large enough effect; inconclusive = small, poorly fitted or top-dose-only effect; inactive = no such curve, though single readings can be large or run the other way.

molecular target: Nicotinamide N-methyltransferase (Homo sapiens) (UniProt P40261); test: Counterscreen qHTS for Inhibitors of N-terminal methyltransferase 1 (NTMT1): NNMT MTaseGlo assay; conditions: NNMT MTase-Glo luminescence, SAH detection; series mostly up to 57.1 µM; activity, negative = inhibition: at the top concentration
From the text: Assay Submitter (PI): Rong Huang Ph.D. Purdue University, West Lafayette, IN 47907 The N-terminal methytransferase 1 is the first methyltransferase that methylates protein alpha-N-amines and plays an important role in regulating cell mitosis, chromatin interactions and DNA repair. It is observed to be over-expressed in various cancer patient tissues like malignant melanoma and colorectal cancer tissues. Knockdown of NTMT1 in cancer cells causes cell mitotic defects and enhances sensitivity to DNA damaging chemotherapeutics. […] These critical cellular processes in which NTMT1 is implicated, coupled with emerging links to cellular dysfunction, strengthen the inference that NTMT1 is a compelling novel anticancer target. […] To address this unmet need, a panel of assay is created and established to enable quantitative high-throughput screening (qHTS) for novel, potent, and selective small molecule NTMT1 inhibitors. […] MTaseGlo Assay is a luminescence screen that measure the activity of methyltransferases based on the reaction product S-adenosyl homocysteine (SAH). […]
Materials: NNMT enzyme, SAM, NA, and control is provided by the Huang laboratory. […] 11; Detection; Luminescence; Plates were read using luminescence optics on a ViewLux detector (PerkinElmer). […]

Sequence of Nicotinamide N-methyltransferase (Homo sapiens) (P40261 whole entry, looked up): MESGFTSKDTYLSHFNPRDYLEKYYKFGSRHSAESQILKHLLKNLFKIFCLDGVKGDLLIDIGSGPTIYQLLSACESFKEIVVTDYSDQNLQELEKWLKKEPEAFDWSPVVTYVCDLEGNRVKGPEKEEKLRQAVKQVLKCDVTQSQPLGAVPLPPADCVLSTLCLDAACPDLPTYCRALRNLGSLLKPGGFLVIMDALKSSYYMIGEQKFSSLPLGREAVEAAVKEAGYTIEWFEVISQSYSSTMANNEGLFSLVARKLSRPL

SMILES	activity, negative = inhibition
CC(C)(O)c1ccc2c(c1)C(=O)CC1[C@](C)(CO)CCC[C@]21C (some centres not stated)	-19.7% [at 38.3 µM] (inactive)
COc1cc2ncnc(Nc3cccc(Cl)c3F)c2cc1OC(=O)N1CCN(C)C[C@H]1C	-15.7% (inactive)
